Giardia killer: Giardia lamblia killing | Giardia lamblia trophozoite viability | activity change, % at 7.66 µM, hits read low | 340,000 tested, 0.15% active; in the data active means activity change below about -80%; inconclusive means between about -30% and that limit;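 further: parasites exposed to compound for two days anaerobically before the ATP read; on the % scale 0 is the no-effect control and ±100 the full control effect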
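Trophozoite viability was measured as ATP-dependent luminescence, read 15-30 min after reagent addition. Before that, parasites at 100 cells/well were exposed to compounds for 48 h, anaerobically, at 37 deg C.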
BRCA1 expr act: increases BRCA1 expression | MCF7-BRCA1-FFLuc reporter, luminescence, 48 h; response scale: scaled: vehicle 0%, 10 µM genistein 100% | Potency, µM (series often up to 46.1 µM), inactives show at the highest dose activation, hits mostly activators | 380,000 tested, 1.1% active | AID 624202; further: potency means the concentration at half of the fitted maximal effect; nearly all actives have a fitted effect of over 80% in size
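Using MCF7 cells harboring a BRCA1 firefly luciferase reporter, plated 2 h before compound pinning, the screen measured luminescence after 48 h incubation. Responses were normalized to DMSO and 10 microM genistein, then fitted for concentration-effect.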
p53 reactivation: restores transcriptional activity of mutant p53 | Potency, µM (top dose mostly 92.2 µM), inactives show top-dose activity change, positive = activation, actives largely listed as activators | 320,000 tested, 0.063% active | AID 504706 | H1299 p53-A138V BP100-luciferase reporter, luminescence, 24 h; further: potency means the concentration at half of the fitted maximal effect; % of control where 0% means no effect; nearly all actives have a fitted effect of over 45% in size
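p53-null H1299 cells stably carrying temperature-sensitive p53-A138V and a BP100-luciferase reporter were pinned with compounds (4-point, 1:5 series) and held 24 hrs at 37 deg C. Luminescence was read 10 min after detection reagent.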
ELG1 DNA repair: inhibitors of ELG1-dependent DNA repair in HEK293T cells; HEK293T ELG1-luciferase reporter, luminescence, 16 h; DNA damage induced by 5-fluorouridine; Potency, µM (series often up to 46.1 µM), for the others: at the highest dose activity change, negative = inhibition, hits mostly inhibitors; 330,000 tested, 2.3% active; AID 504467; further: potency means the concentration at half of the fitted maximal effect; on the % scale 0 is the no-effect control and ±100 the full control effect; nearly all actives have a fitted effect of over 55% in size
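5-Fluorouridine DNA damage + compound/DMSO, 2,000 cells/well, 16 h, 37 °C/5% CO2. ONE-Glo, 30 min RT, luminescence. Readout = decrease in reporter signal.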
VP16 counter: inhibits Gal4-VP16 luciferase reporter, ROR gamma counter-screen | Drosophila S2 Gal4-VP16 UAS-luciferase, luminescence, 20 h | Potency, µM (highest dose often 53.6 µM), without a hit: top-dose activity, negative = inhibition, actives largely listed as inhibitors | 310,000 tested, 3.5% active | AID 2546;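 further: Gal4-VP16 expression switched on by copper sulfate through the metallothionein promoter; potency means the concentration at half of the fitted maximal effect; on the % scale 0 is the no-effect control and ±100 the full control effect; nearly all actives have a fitted effect of over 50% in size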
RORg inh: blocks mouse ROR gamma transcriptional activity. P51450. Drosophila S2 Gal4-RORgamma UAS-luciferase reporter, 20 h. Potency, µM (top dose mostly 53.6 µM), for the others: at the top dose activity change, negative = inhibition, hits mostly inhibitors. 310,000 tested, 5.4% active. AID 2551; further: potency means the concentration at half of the fitted maximal effect; on the % scale 0 is the no-effect control and ±100 the full control effect; nearly all actives have a fitted effect of over 60% in size
Target sequence (P51450 whole entry, looked up, the tested form may be a part): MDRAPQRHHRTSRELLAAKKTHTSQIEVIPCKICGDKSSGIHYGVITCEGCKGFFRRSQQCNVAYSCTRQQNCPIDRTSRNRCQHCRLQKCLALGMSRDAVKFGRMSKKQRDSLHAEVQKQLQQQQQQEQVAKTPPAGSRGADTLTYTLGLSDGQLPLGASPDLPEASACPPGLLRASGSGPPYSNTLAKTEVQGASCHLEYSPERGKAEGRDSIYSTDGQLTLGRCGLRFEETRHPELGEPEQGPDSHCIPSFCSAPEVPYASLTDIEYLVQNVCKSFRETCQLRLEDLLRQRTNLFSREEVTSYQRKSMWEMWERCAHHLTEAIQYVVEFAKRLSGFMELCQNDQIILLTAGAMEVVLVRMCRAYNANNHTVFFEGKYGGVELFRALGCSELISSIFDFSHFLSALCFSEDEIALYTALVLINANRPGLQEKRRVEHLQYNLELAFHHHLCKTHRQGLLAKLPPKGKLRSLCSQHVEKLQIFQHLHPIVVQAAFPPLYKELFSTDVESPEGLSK
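ROR gamma transcriptional activity was tracked as Gal4-UAS luciferase output in stably transfected Drosophila Schneider cells, with compound added 1 hr before 700 uM copper sulfate induction and a 20 hr ambient-temperature incubation.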
* = called active by the depositor; ? = inconclusive; . = no result given; [ ] = remark or other dose. This is a sample that favours compounds with a hit; in the whole collection about 7.6% have one here. Unless noted, the call rests on the fitted dose curve; in most records, active means well fitted curve in the direction sought with a large enough effect; inconclusive means small, poorly fitted or top-dose-only effect, or another doubt; inactive means no such curve, though single readings can be large; an effect the other way counts as inactive or inconclusive.

SMILES | Giardia killer | BRCA1 expr act | p53 reactivation | ELG1 DNA repair | VP16 counter | RORg inh
S=C(NCCNC(=S)Nc1ccccc1Cl)Nc1ccccc1Cl | -24 | -33% | -2% | ? | -15% | ?
COC(=O)[C@H](COC(C)(C)C)NC(=O)O[C@@H]1Cc2cc(Br)ccc2O[C@H]1c1cccc(OC)c1 | . | . | . | . | -5% | 27%
COc1ccc(S(=O)(=O)N2CCOCC2)cc1NC(=O)C1COc2ccccc2O1 (stereo not drawn) | 17 | -17% | -2% | 10µM* | . | .
CCN(CCCNC(=O)CNC(=O)c1nn(-c2ccc(OC)c(OC)c2)c(=O)c2ccccc12)c1ccccc1 | 9 | -18% | -6% | 10µM* | -6% | 10%
O=C(Cc1csc(-c2ccc(Cl)cc2)n1)Nc1cccc(S(=O)(=O)NC2=NCCC2)c1 | -9 | -5% | -6% | ? | . | .
Cc1cc(C(=O)N2CCN(c3ncccn3)CC2)c(C)o1 | 0 | 7% | -4% | 15% | -1%[0.365 µM] | 22µM*
CC(C)(C)c1ccc(S(=O)(=O)NC(=O)C2(C)CCN2C(=O)Cc2cccs2)cc1 (stereo not drawn) | . | 2% | . | . | . | .
CC1=CC(=O)[C@H]2C(C)(C)CCC[C@]2(C)[C@@]1(O)CO | 6 | 10% | 1% | -7% | 15% | 26%
Cc1cc(=O)[nH]c(N/N=C/C=C/c2ccccc2)n1 | 4 | 11% | 17% | 2% | -20% | 13µM*
CCCN1CNC(=S)N(Cc2ccccc2)C1 | 3 | 1% | 0% | 6% | 7.1µM* | 5.6µM*
O=C(CCc1ccccc1)NNC(=S)Nc1ccc(F)cc1 | 2 | 1% | 2% | -7% | ? | 3.5µM*
NC(=S)N/N=C/c1ccc(/C=N/NC(N)=S)cc1 | 6 | 16% | 1% | 12% | -6% | -16%
Cc1ccccc1NS(=O)(=O)c1ccc(C(=O)NNC(=O)c2ccccc2O)cc1 | -19 | -78% | -9% | -25% | . | .
CCn1c(-c2nn(C)c(C)c2Cl)n[nH]c1=S | -22 | 20% | -4% | ? | ? | ?
COC(c1ccccc1)c1nnc(CCC(=O)NCCc2ccc(Cl)cc2)o1 (stereo not drawn) | -22 | -3% | -5% | -4% | 2% | 12%
FC(F)Sc1ccc(Nc2ncnc3nc[nH]c23)cc1 | -4 | 3.5µM* | ? | ? | ? | ?
NS(=O)(=O)c1ccc(NC(=S)NCc2ccc3c(c2)OCO3)cc1 | 2 | -25% | 3% | -11% | 5% | 2%
N#Cc1c(-c2ccco2)c2c([nH]c1=S)CCCC2 | 4 | -8% | -2% | -6% | -1% | 9%
O=C(NCCNc1ccnc2cc(Cl)ccc12)c1ccccc1F | 31 | -8% | . | -8% | 11µM* | ?
COc1ccc(CN(CCCn2cnc3c(OC)ncnc32)CCCn2cnc3c(OC)ncnc32)cc1 | . | 5% | . | . | . | .
COc1ccc(/C=C/c2nnc(NC(=O)COc3ccccc3)s2)cc1 | -15 | ? | 20% | 0% | 14% | 1%
CCOc1ccc(/C(O)=C2/C(=O)C(=O)N(CCOCCO)C2c2ccccc2)cc1 (stereo not drawn) | -8 | -2% | 9% | -13% | 8% | 11%
COc1ccc(C2c3ccc4ccccc4c3Oc3ncn(CCCN(C)C)c(=N)c32)cc1 (stereo not drawn) | -11 | -97% | -13% | ? | ? | 10µM*
Cc1nnc(NC(=O)c2ccc3ccccc3c2)o1 | 3 | -7% | ? | 17% | 0.32µM* | 0.11µM*
O=C(c1ccc(Br)cc1)N1CCN(c2ccccn2)CC1 | . | 2% | . | . | . | .
SMILES | Giardia killer | BRCA1 expr act | p53 reactivation | ELG1 DNA repair | VP16 counter | RORg inh
COC(=O)c1cccc(NC(=O)c2onc3c2CCCC3)c1 | -12 | ? | ? | ? | ? | 7.1µM*
COc1cc2c(C#N)c(N3CCN(c4ccccc4OC)CC3)nc(N)c2c(N)n1 | 6 | -81% | -4% | 9.2µM* | 0% | -19%
CCC(C)NC(=O)c1ccc(NS(=O)(=O)c2ccc3[nH]c(=O)[nH]c3c2)cc1 (stereo not drawn) | -3 | -1% | 12% | ? | -12% | -21%
O=C(COC(=O)c1ccco1)Nc1cc(S(=O)(=O)N2CCOCC2)ccc1Cl | -18 | 1% | -8% | 0% | . | .
O=C(N1CCCCC1)N1CCN(c2ccc(Cl)cc2)CC1 | 6 | 2% | -10% | -8% | -1% | ?
Cc1ccccc1OCC(=O)N/N=C/c1ccncc1 | 14 | -14% | 0% | -5% | ? | 7%
Cc1cc(C(F)(F)F)nn1CC(=O)NNC(=S)Nc1cccc(Cl)c1 | 9 | 1% | -2% | -1% | ? | 11µM*
CCN(Cc1ccccc1)c1ccc(/C=N/NC(=O)c2cccc(S(=O)(=O)N3CCOCC3)c2)cc1 | 20 | -56% | 1% | ? | 7.9µM* | 6.3µM*
CCCc1cc(NCCN(C)C)n2c(nc3ccccc32)c1C#N | -25 | 22% | . | 1% | -7% | -19%[1.91 µM]
COc1ccc(NS(=O)(=O)c2ccc(-c3coc(C)n3)cc2)cc1OC | 2 | 3% | 0% | 0.41µM* | 1.4µM* | ?
FC(F)Oc1cccc(NC(=S)N2CCN(c3ccccn3)CC2)c1 | -4 | -15% | 1% | -12% | -7% | 7.1µM*
O=C1OC(CN(Cc2ccccc2)Cc2ccccc2)CN1N=Cc1ccc([N+](=O)[O-])o1 (stereo not drawn) | -94* | -38% | . | . | . | .
O=C(CSc1nnc(-c2ccccc2Cl)o1)N1CCCC1 | -4 | 7.1µM* | ? | ? | 4% | -11%
Nc1nc2sc3c(c2c(=O)s1)CCCC3 | 5 | 11µM* | 17% | ? | 20% | 23%
COc1cccc(/C=C2\SC(=S)N(CCCC(=O)N3CCCCC3)C2=O)c1 | -19 | -27% | -3% | 4% | 13µM* | 4.5µM*
O=C(CNC(=O)c1ccc(Cl)cc1)N/N=C/C=C/c1ccccc1 | 9 | -5% | 9% | 5% | -26% | -31%
COc1ccc(/C=N/NC(=O)c2nc(-c3ccccc3)cc(-c3ccccc3)n2)cc1 | -1 | 11% | -11% | 6.5µM* | -4% | 29%
O=C1C=C(NCCN2CCOCC2)C(=O)c2cnccc21 | . | . | -25% | 4.1µM* | ? | 10µM*
COc1c(Cl)ccc(Cl)c1C(=O)NC(=S)N1CCOCC1 | -11 | 4% | 23% | 9% | 11µM* | 3.5µM*
CN(CCNC(=O)CN1C(=O)CSc2ccc(S(=O)(=O)N3CCCC3)cc21)Cc1ccccc1 | 17 | 2% | ? | -7% | 17% | ?
C/C(=N\OCC(=O)N/N=C/c1ccccc1O)c1cccs1 | 8 | -54% | 21% | -12% | 2.2µM* | 1.1µM*
O=C(c1cnc(N2CCN(c3ccccn3)CC2)c2ccccc12)N1CCN(c2cccc(Cl)c2)CC1 | 4 | -26% | -1% | 4.6µM* | 1.6µM* | ?

Screening results from PubChem.
